SENP6 inh – SENP6 protease inhibitors, primary screen, biochemical, luminescence, uHTS; inhibition, % at 10 µM; Sentrin-specific protease 6 (Homo sapiens), Q9GZR1; actives 1.8% (n = 330,000); Recombinant SENP6 catalytic domain, aminoluciferin luminescence;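 active = inhibition above about 50% at the single tested dose, limit read from the data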;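 note: plate controls were DMSO wells with enzyme for no effect and DMSO wells lacking enzyme for full effect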
SENP7 block – SENP7 protease inhibitors, primary screen, biochemical, luminescence, uHTS; Sentrin-specific protease 7 (Homo sapiens), Q9BQF6; recombinant SENP7, Z-RLRGG-aminoluciferin luminescence, 40 min; inhibition, % at 5 µM; actives 1.5% (n = 330,000); AID 434973, 2010;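 active = inhibition above about 50% at the single test dose, limit read from the data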;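 note: plate controls were DMSO with enzyme for no effect and no enzyme buffer wells for full effect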
PPC-1+TRAIL kill – compounds killing PPC-1 cancer cells with TRAIL present, primary screen, TRAIL potentiator project, ATPLite luminescence, uHTS | PPC-1 cells + TRAIL, ATPLite viability luminescence | cell killing (% activity), % at 4 µM or 5 µM | AID 1443, 2008 | actives 0.41% (n = 220,000);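 active = cell killing above 50% in the first pass at 4 µM, then a duplicate retest at 5 µM averaging 50% or more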;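 note: plate controls were cells with TRAIL plus DMSO for no effect and medium-only wells lacking cells for full effect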
SENP8 block-1 – human SENP8 protease inhibitors, primary screen, biochemical, fluorescence, Nedd8 protein substrate, uHTS. Sentrin-specific protease 8 (Homo sapiens), Q96LD8. recombinant SENP8. inhibition, % at 20 µM. actives 0.64% (n = 360,000). AID 602440, 2012; in the data active = inhibition mostly above about 40%, no sharp cut-off; inactive = mostly below about 27%
Target sequence (Q96LD8 whole entry, looked up): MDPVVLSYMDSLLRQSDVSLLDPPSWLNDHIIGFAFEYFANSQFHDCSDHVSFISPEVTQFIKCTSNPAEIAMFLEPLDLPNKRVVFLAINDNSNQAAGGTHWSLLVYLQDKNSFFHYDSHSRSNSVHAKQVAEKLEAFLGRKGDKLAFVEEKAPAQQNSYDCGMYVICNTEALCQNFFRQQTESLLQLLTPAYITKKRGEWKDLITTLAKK
SENP8 block-2 – SENP8 protease inhibitors, primary screen, biochemical, luminescence. actives 1.2% (n = 330,000). AID 2540, 2010. purified SENP8, Z-RLRGG-aminoluciferin cleavage. inhibition, % at 10 µM; in the data active = inhibition above about 50%
TRAIL sens C8 – viability loss with TRAIL in NB7+C8 cells, primary screen, TRAIL sensitizer project, cell-based, ATPlite luminescence. inhibition (viability loss, TRAIL sensitization), % at 10 µM. AID 624354, 2012. actives 1% (n = 360,000);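 active = compounds causing at least 50% loss of cell viability in the single-dose screen, relative to plate controls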
SENP8 conf – human SENP8 protease inhibitors, confirmation, biochemical, Nedd8 protein substrate, single concentration. purified SENP8, Nedd8-AMC/pro-Nedd8 cleavage fluorescence, 30 min. shares compounds with SENP8 block-1. actives 15% (n = 1,400). inhibition, % at 25 µM; in the data active = inhibition mostly above about 39%, no sharp cut-off; inactive = mostly below about 34%
The depositor's hits bear a star; nt = no result given. Hits are enriched below; roughly 3% of the tested compounds scored in any of these assays.

SMILES	SENP6 inh	SENP7 block	PPC-1+TRAIL kill	SENP8 block-1	SENP8 block-2	TRAIL sens C8	SENP8 conf
CC[C@@H](CO)NC(=O)[C@@H]1C=C2c3cccc4[nH]cc(c34)C[C@H]2N(C)C1	nt	nt	nt	-379	nt	-9	nt
O=C(O)c1ccc([N+](=O)[O-])c([N+](=O)[O-])c1	nt	nt	nt	40*	nt	-11	32
COC(=O)C(O)(c1c(C)[nH]n(-c2ccccc2)c1=O)C(F)(F)F (stereo not drawn)	27	24	10	63*	6	-9	87*
CCOc1ccc2nc(N=Nc3c(O)[nH]c(=S)[nH]c3=O)sc2c1	13	6	3	40*	6	5	2
O=C(c1c[nH]cc1-c1ccccc1)c1cccc2ccccc12	7	8	8	46*	3	-8	4
CCOC(=O)C(C)(CC)NC(=O)CSP(=S)(OCC)OCC (stereo not drawn)	0	5	-4	8	1	0	nt
COC1=CC(=O)OC(CCc2ccc3c(c2)OCO3)C1 (stereo not drawn)	nt	nt	nt	40*	nt	-36	-2
COc1nc(C)nc(NC(=O)NS(=O)(=O)c2ccccc2Cl)n1	7	4	nt	10	7	3	nt

Source: PubChem (Sanford-Burnham Center for Chemical Genomics)
